From PubChem BioAssay (NCATS)
Inconclusive results are not listed. Unmarked numbers belong to inactive results. Calls come from the whole dose curve; as a rule, active = well fitted inhibition curve with a large enough effect; inconclusive = small, poorly fitted or top-dose-only effect; inactive = flat fitted curve, though single readings scatter.

Target: Calcium and integrin-binding protein 1 (Homo sapiens) (UniProt Q99828)
Assay: Primary qHTS for Identification of Calcium Integrin Binding Protein 1 (CIB1) Competitor (AID 1508620);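 note: GST tagged CIB1 binding a fluorescein labelled alphaIIb integrin peptide tracer; top concentration of the series differs between compounds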
Conditions: CIB1-GST / FITC-alphaIIb peptide fluorescence polarization; series mostly up to 114 µM; activity change, negative = inhibition: at the top concentration
Method in brief: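 Fluorescence polarization competition: CIB1-GST (1 uM final) preincubated with compound 15 min at room temperature, then FITC-labeled alphaIIb peptide (100 nM final) added for another 15 min. Polarization read at Ex 480/Em 540.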
% is set by controls: 0 for no effect and ±100 for the full control effect.

Chain of Calcium and integrin-binding protein 1 (Homo sapiens) (Q99828 whole entry, looked up): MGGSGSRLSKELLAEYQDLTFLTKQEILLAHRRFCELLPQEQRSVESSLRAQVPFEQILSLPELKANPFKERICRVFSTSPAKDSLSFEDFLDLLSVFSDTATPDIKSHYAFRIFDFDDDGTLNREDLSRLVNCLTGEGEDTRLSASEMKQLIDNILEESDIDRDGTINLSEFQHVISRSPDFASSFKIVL

SMILES	activity change, negative = inhibition [%]
CN(C)CCCNC(=O)c1ccc(-c2cnc3c(O)cccc3c2)cc1	-18.9
O=C(c1ccccc1)N(C(=O)c1ccccc1)c1ncnc2c1C(c1ccccc1)c1c(ccc3ccccc13)O2 (stereo not drawn)	1.59
O=C(NC1CCCc2c1cnn2-c1ccc(F)cc1F)c1ccn[nH]1 (stereo not drawn)	0.937
Cc1ccc(C(=O)NC2CCN(C#N)CC2)cc1	0.218
COC(=O)c1ccc(Nc2nc(-c3ccncc3)nc3ccccc23)cc1OC	1.55
CC(C)Oc1ccc(-c2ccc(=O)n(CC(=O)NCCc3ccccc3)n2)cc1	-5.21
N#Cc1c(-c2cccc(O)c2)no[n+]1[O-]	0.79
CC1=C(C(=O)Nc2ccon2)C(c2ccccc2Br)N=C(Nc2nc3ccccc3o2)N1 (stereo not drawn)	-0.654
O=c1c2ccc(C(F)(F)F)cc2nc2sc(Nc3ccc4c(c3)CCC4)nn12	6.94
O=C(Nc1ccc(Br)c(Br)c1)Nc1nnc(-c2cccnc2)s1	4.55
O=C1c2ccccc2C(=O)N1c1cccc(Cl)c1	0.117
Cc1c(Cl)cccc1NS(=O)(=O)c1cc2c(cc1Cl)CCC(=O)N2	2.2
CC(=O)Nc1sc2c(c1-c1cccc(F)c1)CCNC2	8.66
FC(F)(F)c1ccccc1-c1nc(NCc2ccc(-c3cccnc3)cc2)c2[nH]cnc2n1	-5.1
Cc1ccc(CN(C)c2ncnc3ccc(-c4ccc(CO)o4)cc23)o1	-6.08
O=C(c1ccccc1)N1CCN(c2nc(-c3cccs3)nc3ccccc23)CC1	3.74
N#CN1CCC(N[S+](=O)([O-])c2cccc(F)c2)CC1	3.12
CCn1cnc2c(Nc3ccc(Cc4cccnc4)cc3)nc(C#N)nc21	1.29
